# Results published in PubChem BioAssay (EPA / NIEHS).
# Results filed as inconclusive are left out. The source made the active and inactive calls. The calls were made as follows: active = hit-call score of the fitted dose curve at least 0.9, where 1 is the maximum; inconclusive = response in the unintended direction; inactive = score below 0.9.
# What was measured:
# [1] = molecular target: human Endothelin Receptor Type B (ETB), EDNRB (gene 1910) (UniProt P24530); experiment: NVS_GPCR_hETB: NovaScreen (NVS) G Protein-Coupled Receptor Assay for human Endothelin Receptor Type B (ETB) (AID 2283267)
# Method in brief: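 Filter-based scintillation readout of radioligand displacement, 4 h, using membranes from human astrocytoma cells. Actives from a 25 uM duplicate screen were retested in concentration-response (top 50 uM) relative to DMSO baseline.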
# [2] = molecular target: human Leukotriene B4 Receptor 1 (LTB4-BLT1), LTB4R (gene 1241) (UniProt Q15722); experiment: NVS_GPCR_hLTB4_BLT1: NovaScreen (NVS) G Protein-Coupled Receptor Assay for human Leukotriene B4 Receptor 1 (LTB4-BLT1) (AID 2283271)
# Method in brief: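 Cell-free human neutrophil receptor preparation, 1 h exposure, radioligand binding read by filter scintillation counting. Single 25 uM duplicate screen, then concentration series topping at 50 uM; binding loss scored against DMSO baseline.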
# [3] = molecular target: human Neurokinin, NK2 Receptor, TACR2 (gene 6865) (UniProt P21452); experiment: NVS_GPCR_hNK2: NovaScreen (NVS) G Protein-Coupled Receptor Assay for human Neurokinin, NK2 Receptor (AID 2283278);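 also: actives reduce bound radioligand signal relative to DMSO baseline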
# Method in brief: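 Test chemicals displace a radioligand from receptor prepared from CHO cells in a cell-free format, read after 4 hours by scintillation counting on filters. Screening starts at 25 uM in duplicate, and active chemicals then go to concentration series.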
# [4] = molecular target: human Thromboxane A2 Receptor (TXA2), TBXA2R (gene 6915) (UniProt P21731); experiment: NVS_GPCR_hTXA2: NovaScreen (NVS) G Protein-Coupled Receptor Assay for human Thromboxane A2 Receptor (TXA2) (AID 2283282);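 also: actives reduce bound radioligand signal relative to DMSO baseline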
# Method in brief: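 Cell-free radioligand binding on membrane protein from human platelets; radioligand displacement read by filter-based scintillation counting after 1 h. Primary screen in duplicate at 25 uM, actives then run in concentration series; loss of signal versus DMSO.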
# [5] = molecular target: human Opioid Receptor Delta 1 (Opiate D1), OPRD1 (gene 4985) (UniProt P41143); experiment: NVS_GPCR_hOpiate_D1: NovaScreen (NVS) G Protein-Coupled Receptor Assay for human Opioid Receptor Delta 1 (Opiate D1) (AID 2283280)
# Method in brief: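 Membrane preparations from CHO cells bearing the human receptor were incubated 1 h with test chemical, and bound radioligand was counted after filtration. Actives from 25 uM duplicate screening were retested in concentration-response.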
# [6] = molecular target: D(1A) dopamine receptor (Homo sapiens) (UniProt P21728); experiment: NVS_GPCR_hDRD1: NovaScreen (NVS) G Protein-Coupled Receptor Assay for human Dopamine Receptor D1 (DRD1) (AID 2283269)
# Method in brief: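 Extracted HEK293 DRD1 is incubated 1 h with compound and a tritiated or iodinated radioligand, then filtered and counted. Screening runs 25 uM in duplicate with on-plate positive and negative controls.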
# [7] = molecular target: human Neuropeptide Receptor Y1 (NPY1), NPY1R (gene 4886) (UniProt P25929); experiment: NVS_GPCR_hNPY1: NovaScreen (NVS) G Protein-Coupled Receptor Assay for human Neuropeptide Receptor Y1 (NPY1) (AID 2283276)
# Method in brief: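 Displacement of specific radioligand from NPY1 receptor of SK-N-MC origin, read by filtration and scintillation after 1 h. Compounds first tested at 25 uM in duplicate, then actives in concentration series; signal loss relative to DMSO.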
# [8] = molecular target: human Dopamine Receptor D4.4 (DRD4.4), DRD4 (gene 1815) (UniProt P21917); experiment: NVS_GPCR_hDRD4.4: NovaScreen (NVS) G Protein-Coupled Receptor Assay for human Dopamine Receptor D4.4 (DRD4.4) (AID 2283264)
# Method in brief: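 Filter-binding assay with a tritiated or iodinated ligand, cell-free receptor prepared from CHO, 1 hour. Loss of bound radioactivity versus DMSO; single 25 uM duplicate screen, then concentration-response for actives.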
# [9] = molecular target: human Endothelin Receptor Type A (ETA), EDNRA (gene 1909) (UniProt P25101); experiment: NVS_GPCR_hETA: NovaScreen (NVS) G Protein-Coupled Receptor Assay for human Endothelin Receptor Type A (ETA) (AID 2283265)
# Method in brief: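 Binding of radioligand to membrane protein extracted from SH-SY5Y cells was read by filtration and scintillation after 3 h. Compounds were screened at 25 uM in duplicate, with hits followed up in singleton concentration series to 50 uM.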
# [10] = molecular target: human Dopamine Receptor D2 (DRD2), DRD2 (gene 1813) (UniProt P14416); experiment: NVS_GPCR_hDRD2s: NovaScreen (NVS) G Protein-Coupled Receptor Assay for human Dopamine Receptor D2 (DRD2) (AID 2283266)
# Method in brief: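 Test compound (25 uM, duplicate in the primary screen; concentration series at follow-up) competed with radioligand for human DRD2 in CHO-derived membrane protein. Filter-based scintillation counting was done 1.5 hours after dosing, with loss of signal analysed against DMSO.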
# [11] = molecular target: human Histamine 1 Receptor (H1), HRH1 (gene 3269) (UniProt P35367); experiment: NVS_GPCR_hH1: NovaScreen (NVS) G Protein-Coupled Receptor Assay for human Histamine 1 Receptor (H1) (AID 2283268)
# Method in brief: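 Filter-based scintillation detection of radioligand binding to human H1, 1 h incubation; chemicals screened in duplicate at 25 uM, then concentration-response; signal loss relative to DMSO taken as activity.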
# [12] = molecular target: Muscarinic acetylcholine receptor M1 (Homo sapiens) (UniProt P11229); experiment: NVS_GPCR_hM1: NovaScreen (NVS) G Protein-Coupled Receptor Assay for human Muscarinic, M1 Receptor (AID 2283270)
# Method in brief: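 Actives from a duplicate 25 uM single-point screen were retested in concentration series. Binding measured as displacement of a radioligand from CHO-derived receptor preparation, 1 h incubation, filtration and scintillation counting, analysed as signal loss against DMSO.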
# [13] = molecular target: Muscarinic acetylcholine receptor M3 (Homo sapiens) (UniProt P20309); experiment: NVS_GPCR_hM3: NovaScreen (NVS) G Protein-Coupled Receptor Assay for human Muscarinic, M3 Receptor (AID 2283272)
# Method in brief: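 Radioligand displacement binding on human M3 receptor in CHO-derived membranes, 1 h incubation, filter-based scintillation counting. Primary screen in duplicate at 25 uM; actives followed up in concentration series; loss of signal versus DMSO.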
# [14] = molecular target: human Muscarinic, M4 Receptor, CHRM4 (gene 1132) (UniProt P08173); experiment: NVS_GPCR_hM4: NovaScreen (NVS) G Protein-Coupled Receptor Assay for human Muscarinic, M4 Receptor (AID 2283274)
# Method in brief: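 Filter-based scintillation counting of radioligand bound to CHO-expressed human M4 preparations after 1 h; loss of signal fitted versus DMSO. Initial duplicate testing at 25 uM, concentration-response follow-up for actives.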
# [15] = molecular target: Muscarinic acetylcholine receptor M5 (Homo sapiens) (UniProt P08912); experiment: NVS_GPCR_hM5: NovaScreen (NVS) G Protein-Coupled Receptor Assay for human Muscarinic, M5 Receptor (AID 2283275)
# Method in brief: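 Chemicals passing a primary duplicate screen at 25 uM were run as singleton concentration series, maximum 50 uM. Displacement of a specific radioligand from CHO-extracted receptor was read by filter scintillation after 1 h, relative to DMSO.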
# [16] = molecular target: Neuropeptide Y receptor type 2 (Homo sapiens) (UniProt P49146); experiment: NVS_GPCR_hNPY2: NovaScreen (NVS) G Protein-Coupled Receptor Assay for human Neuropeptide Receptor Y2 (NPY2) (AID 2283277)
# Method in brief: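 Chemicals were first tested in duplicate at 25 uM, then actives in singleton concentration series to 50 uM. Tracer binding to SK-N-MC-derived protein measured cell-free after 1 h via filter scintillation; signal loss relative to DMSO.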
# [17] = molecular target: human Orphanin, Opioid Related Nociceptin Receptor 1 (ORL1), OPRL1 (gene 4987) (UniProt P41146); experiment: NVS_GPCR_hORL1: NovaScreen (NVS) G Protein-Coupled Receptor Assay for human Orphanin, Opioid Related Nociceptin Receptor 1 (ORL1) (AID 2283283)
# Method in brief: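 Cell-free binding using HEK293-derived receptor protein: radioligand displacement measured by filter scintillation 1 hour after dosing. Primary testing at 25 uM in duplicate, followed by singleton concentration series up to 50 uM; DMSO served as negative control.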
# [18] = molecular target: human Purinergic Receptor P2Y, P2RY1 (gene 5028) (UniProt P47900); experiment: NVS_GPCR_hPY2: NovaScreen (NVS) G Protein-Coupled Receptor Assay for human Purinergic Receptor P2Y (AID 2283281)
# Method in brief: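 Filtration scintillation readout of radioligand displacement on U937 extract, measured 1 h post-dosing. Single 25 uM duplicate screen, then singleton concentration series to 50 uM for chemicals passing threshold; DMSO as baseline.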
# Sequence of human Dopamine Receptor D2 (DRD2), DRD2 (gene 1813) (P14416 whole entry, looked up): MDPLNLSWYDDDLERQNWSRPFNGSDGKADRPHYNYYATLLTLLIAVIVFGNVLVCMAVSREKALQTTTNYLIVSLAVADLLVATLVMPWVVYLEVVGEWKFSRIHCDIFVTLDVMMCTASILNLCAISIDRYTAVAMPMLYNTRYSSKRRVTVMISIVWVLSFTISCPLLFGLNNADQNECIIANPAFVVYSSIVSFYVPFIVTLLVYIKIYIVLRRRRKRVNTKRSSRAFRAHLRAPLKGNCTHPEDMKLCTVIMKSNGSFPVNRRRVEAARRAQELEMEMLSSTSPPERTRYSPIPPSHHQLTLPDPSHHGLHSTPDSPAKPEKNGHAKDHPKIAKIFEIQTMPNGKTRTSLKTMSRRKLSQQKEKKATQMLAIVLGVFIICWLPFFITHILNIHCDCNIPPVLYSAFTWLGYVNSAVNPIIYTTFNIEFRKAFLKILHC
# Sequence of human Opioid Receptor Delta 1 (Opiate D1), OPRD1 (gene 4985) (P41143 whole entry, looked up): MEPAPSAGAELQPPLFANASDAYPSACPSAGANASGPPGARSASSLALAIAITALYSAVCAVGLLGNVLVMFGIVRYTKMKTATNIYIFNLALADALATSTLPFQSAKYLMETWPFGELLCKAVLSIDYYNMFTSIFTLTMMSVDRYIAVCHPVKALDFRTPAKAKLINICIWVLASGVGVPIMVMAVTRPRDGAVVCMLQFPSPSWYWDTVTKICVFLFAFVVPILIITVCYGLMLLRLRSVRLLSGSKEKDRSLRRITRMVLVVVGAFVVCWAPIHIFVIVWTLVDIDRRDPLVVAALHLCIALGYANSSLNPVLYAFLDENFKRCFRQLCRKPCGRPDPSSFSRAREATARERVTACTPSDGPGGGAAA
# Sequence of human Neuropeptide Receptor Y1 (NPY1), NPY1R (gene 4886) (P25929 whole entry, looked up): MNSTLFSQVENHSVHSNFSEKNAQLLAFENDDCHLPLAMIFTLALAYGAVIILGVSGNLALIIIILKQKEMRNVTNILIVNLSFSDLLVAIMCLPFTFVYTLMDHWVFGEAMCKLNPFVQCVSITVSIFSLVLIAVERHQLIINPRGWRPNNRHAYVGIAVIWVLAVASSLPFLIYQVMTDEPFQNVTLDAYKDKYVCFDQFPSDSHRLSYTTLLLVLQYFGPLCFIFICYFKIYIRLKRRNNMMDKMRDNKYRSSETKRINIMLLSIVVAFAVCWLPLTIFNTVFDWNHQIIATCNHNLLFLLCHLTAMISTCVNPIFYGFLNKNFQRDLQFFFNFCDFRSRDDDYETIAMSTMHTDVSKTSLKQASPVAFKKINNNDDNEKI
# Sequence of human Muscarinic, M4 Receptor, CHRM4 (gene 1132) (P08173 whole entry, looked up): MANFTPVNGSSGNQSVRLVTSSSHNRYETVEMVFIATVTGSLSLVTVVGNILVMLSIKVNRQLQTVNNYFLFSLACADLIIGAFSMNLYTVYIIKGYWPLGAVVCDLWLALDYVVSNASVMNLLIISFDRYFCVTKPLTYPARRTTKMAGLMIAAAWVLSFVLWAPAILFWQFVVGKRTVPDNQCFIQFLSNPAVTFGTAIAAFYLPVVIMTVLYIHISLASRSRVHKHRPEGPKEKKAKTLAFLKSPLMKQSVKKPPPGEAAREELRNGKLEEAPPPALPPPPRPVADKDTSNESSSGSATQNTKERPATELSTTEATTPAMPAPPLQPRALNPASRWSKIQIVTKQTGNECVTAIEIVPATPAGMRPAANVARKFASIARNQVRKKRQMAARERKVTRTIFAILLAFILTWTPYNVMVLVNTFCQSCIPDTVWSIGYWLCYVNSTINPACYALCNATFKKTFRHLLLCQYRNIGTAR
# Sequence of human Neurokinin, NK2 Receptor, TACR2 (gene 6865) (P21452 whole entry, looked up): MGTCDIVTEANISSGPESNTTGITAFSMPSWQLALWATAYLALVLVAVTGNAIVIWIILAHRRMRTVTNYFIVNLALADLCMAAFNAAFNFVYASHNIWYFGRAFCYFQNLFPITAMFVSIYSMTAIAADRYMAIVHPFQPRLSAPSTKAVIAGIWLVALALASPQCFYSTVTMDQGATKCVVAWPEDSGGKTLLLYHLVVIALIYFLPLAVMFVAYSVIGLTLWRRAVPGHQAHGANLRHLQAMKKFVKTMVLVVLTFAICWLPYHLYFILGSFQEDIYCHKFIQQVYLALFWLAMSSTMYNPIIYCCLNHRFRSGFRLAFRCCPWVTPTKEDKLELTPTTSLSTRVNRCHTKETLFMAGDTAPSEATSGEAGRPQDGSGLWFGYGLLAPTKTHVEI
# Sequence of D(1A) dopamine receptor (Homo sapiens) (P21728 whole entry, looked up): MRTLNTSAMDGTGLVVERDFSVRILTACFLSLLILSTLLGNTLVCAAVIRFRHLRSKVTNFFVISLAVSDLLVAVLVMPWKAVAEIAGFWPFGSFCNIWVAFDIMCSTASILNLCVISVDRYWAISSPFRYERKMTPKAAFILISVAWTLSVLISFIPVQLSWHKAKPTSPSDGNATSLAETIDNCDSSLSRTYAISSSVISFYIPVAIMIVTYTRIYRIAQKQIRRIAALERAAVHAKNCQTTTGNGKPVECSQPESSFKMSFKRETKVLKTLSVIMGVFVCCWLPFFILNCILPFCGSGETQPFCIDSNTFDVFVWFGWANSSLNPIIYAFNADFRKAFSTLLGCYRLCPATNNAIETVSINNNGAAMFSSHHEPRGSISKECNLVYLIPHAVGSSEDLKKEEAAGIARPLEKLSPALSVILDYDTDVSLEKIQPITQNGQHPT
# Sequence of human Endothelin Receptor Type B (ETB), EDNRB (gene 1910) (P24530 whole entry, looked up): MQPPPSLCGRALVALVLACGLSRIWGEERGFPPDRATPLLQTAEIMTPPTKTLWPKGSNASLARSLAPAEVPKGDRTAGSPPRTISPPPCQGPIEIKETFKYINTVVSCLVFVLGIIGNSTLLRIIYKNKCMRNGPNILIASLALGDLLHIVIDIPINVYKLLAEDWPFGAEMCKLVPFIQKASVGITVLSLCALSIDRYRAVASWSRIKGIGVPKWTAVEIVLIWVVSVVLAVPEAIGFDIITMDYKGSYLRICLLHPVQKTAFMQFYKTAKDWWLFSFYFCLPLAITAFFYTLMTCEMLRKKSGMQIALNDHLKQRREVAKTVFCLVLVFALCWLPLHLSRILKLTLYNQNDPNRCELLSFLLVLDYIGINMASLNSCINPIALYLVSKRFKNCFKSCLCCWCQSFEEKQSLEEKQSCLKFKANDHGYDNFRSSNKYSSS
# Sequence of human Orphanin, Opioid Related Nociceptin Receptor 1 (ORL1), OPRL1 (gene 4987) (P41146 whole entry, looked up): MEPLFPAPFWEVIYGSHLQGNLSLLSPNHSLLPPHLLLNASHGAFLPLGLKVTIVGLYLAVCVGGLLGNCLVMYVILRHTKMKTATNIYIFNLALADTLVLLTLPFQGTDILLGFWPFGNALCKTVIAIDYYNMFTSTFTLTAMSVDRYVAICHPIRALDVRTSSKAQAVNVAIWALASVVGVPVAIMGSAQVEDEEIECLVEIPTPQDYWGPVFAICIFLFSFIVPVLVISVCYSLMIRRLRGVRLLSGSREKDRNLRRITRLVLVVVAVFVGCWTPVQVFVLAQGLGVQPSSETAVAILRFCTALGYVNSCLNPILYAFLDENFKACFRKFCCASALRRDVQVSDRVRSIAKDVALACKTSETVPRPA
# Sequence of human Thromboxane A2 Receptor (TXA2), TBXA2R (gene 6915) (P21731 whole entry, looked up): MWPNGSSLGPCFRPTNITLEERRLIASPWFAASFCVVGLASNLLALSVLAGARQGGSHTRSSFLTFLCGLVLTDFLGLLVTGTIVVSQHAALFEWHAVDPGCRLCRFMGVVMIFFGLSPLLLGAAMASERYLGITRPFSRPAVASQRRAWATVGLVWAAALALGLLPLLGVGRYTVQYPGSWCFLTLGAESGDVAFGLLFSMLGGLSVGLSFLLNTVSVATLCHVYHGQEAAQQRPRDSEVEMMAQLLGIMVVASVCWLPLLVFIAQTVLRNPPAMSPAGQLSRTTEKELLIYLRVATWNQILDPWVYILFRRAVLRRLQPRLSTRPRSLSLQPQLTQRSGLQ
# Sequence of human Endothelin Receptor Type A (ETA), EDNRA (gene 1909) (P25101 whole entry, looked up): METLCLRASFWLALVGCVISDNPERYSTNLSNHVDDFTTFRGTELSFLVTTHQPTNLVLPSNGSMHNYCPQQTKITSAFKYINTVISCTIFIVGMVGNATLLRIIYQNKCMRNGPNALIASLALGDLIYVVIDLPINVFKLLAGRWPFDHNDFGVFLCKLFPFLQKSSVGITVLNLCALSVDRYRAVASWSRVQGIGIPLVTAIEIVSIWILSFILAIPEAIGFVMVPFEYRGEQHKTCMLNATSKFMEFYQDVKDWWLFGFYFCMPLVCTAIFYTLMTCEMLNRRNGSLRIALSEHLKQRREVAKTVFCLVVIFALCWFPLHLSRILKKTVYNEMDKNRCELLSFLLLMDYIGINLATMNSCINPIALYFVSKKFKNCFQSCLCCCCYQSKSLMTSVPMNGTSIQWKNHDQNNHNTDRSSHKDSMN
# Sequence of human Dopamine Receptor D4.4 (DRD4.4), DRD4 (gene 1815) (P21917 whole entry, looked up): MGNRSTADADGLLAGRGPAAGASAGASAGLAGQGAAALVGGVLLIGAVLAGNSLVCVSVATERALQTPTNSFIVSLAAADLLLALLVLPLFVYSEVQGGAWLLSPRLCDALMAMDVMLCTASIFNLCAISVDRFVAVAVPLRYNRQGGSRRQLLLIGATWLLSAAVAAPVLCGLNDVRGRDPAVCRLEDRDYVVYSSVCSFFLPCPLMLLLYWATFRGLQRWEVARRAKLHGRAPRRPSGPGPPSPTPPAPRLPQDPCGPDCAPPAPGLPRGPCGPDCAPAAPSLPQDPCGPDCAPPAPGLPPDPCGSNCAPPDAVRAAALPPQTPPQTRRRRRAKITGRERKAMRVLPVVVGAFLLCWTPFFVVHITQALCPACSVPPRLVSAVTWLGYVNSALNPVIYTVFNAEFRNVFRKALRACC
# Sequence of Neuropeptide Y receptor type 2 (Homo sapiens) (P49146 whole entry, looked up): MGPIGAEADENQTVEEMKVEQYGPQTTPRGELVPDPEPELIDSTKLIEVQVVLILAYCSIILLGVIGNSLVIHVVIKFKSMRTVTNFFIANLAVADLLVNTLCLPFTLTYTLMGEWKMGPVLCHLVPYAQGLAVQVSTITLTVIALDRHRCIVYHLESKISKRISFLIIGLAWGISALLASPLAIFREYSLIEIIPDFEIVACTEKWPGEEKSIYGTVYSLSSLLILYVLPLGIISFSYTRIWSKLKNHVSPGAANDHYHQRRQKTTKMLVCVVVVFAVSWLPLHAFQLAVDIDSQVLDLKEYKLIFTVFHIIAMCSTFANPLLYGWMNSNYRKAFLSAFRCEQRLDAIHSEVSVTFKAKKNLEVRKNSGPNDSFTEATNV
smiles,measurement,setting,value
C[C@]12C=CC3=C4CCC(=O)C=C4CC[C@H]3[C@@H]1CC[C@@H]2O,outcome,[1],inactive
same,outcome,[2],inactive
same,AC50,[3],15.6 µM (active)
CN(C)C(=O)Nc1ccc(Cl)cc1,outcome,[4],inactive
O=P(OCCCl)(OCCCl)OCCCl,outcome,[5],inactive
O=[N+]([O-])c1ccc(Oc2ccc(Cl)cc2Cl)cc1,outcome,[6],inactive
same,outcome,[3],inactive
CCOc1cccc(C2(N3CCN(c4ccccc4)CC3)CCC(C)CC2)c1 (stereo not given),outcome,[7],inactive
OCCCBr,outcome,[1],inactive
Cc1ccc(N)c(N)c1,outcome,[3],inactive
Cc1cc(N=Nc2ccccc2C)ccc1N,AC50,[8],25 µM (active)
CCC[CH2][Sn]([Cl])([CH2]CCC)[CH2]CCC,AC50,[8],1.83 µM (active)
same,AC50,[9],0.695 µM (active)
same,AC50,[10],0.525 µM (active)
same,AC50,[1],15.1 µM (active)
same,AC50,[11],1.42 µM (active)
same,AC50,[6],0.445 µM (active)
same,AC50,[12],1.86 µM (active)
same,AC50,[13],1.44 µM (active)
same,AC50,[14],17.6 µM (active)
same,outcome,[15],inactive
same,AC50,[7],1.58 µM (active)
same,AC50,[16],10.3 µM (active)
same,AC50,[3],1.08 µM (active)
same,AC50,[5],0.593 µM (active)
same,AC50,[4],1.77 µM (active)
same,AC50,[17],1.21 µM (active)
COC(=O)Nc1nc2ccccc2[nH]1,outcome,[16],inactive
COP(=S)(OC)SCN1C(=O)c2ccccc2C1=O,AC50,[6],16.8 µM (active)
same,AC50,[3],8.63 µM (active)
same,outcome,[5],inactive
same,AC50,[17],44.4 µM (active)
O=C(N[C@H](c1ccccc1)[C@@H]1CN2CCC1CC2)c1c(Cl)ccc(C(F)(F)F)c1Cl,AC50,[6],37.5 µM (active)
same,outcome,[12],inactive
same,outcome,[14],inactive
same,AC50,[3],23.9 µM (active)
same,outcome,[5],inactive
same,AC50,[17],3.38 µM (active)
CCCCCCCCn1sccc1=O,AC50,[10],26 µM (active)
same,AC50,[6],1.32 µM (active)
same,AC50,[7],6.28 µM (active)
same,outcome,[18],inactive
same,AC50,[4],9.13 µM (active)
same,AC50,[17],14.1 µM (active)
CCC(C)c1ccc(O)cc1 (stereo not given),outcome,[9],inactive
CCN(CC)CCO,outcome,[14],inactive
[O-][Cl+]O,outcome,[10],inactive
Cc1cccc(N)c1N,AC50,[6],12.1 µM (active)
same,outcome,[7],inactive
same,outcome,[3],inactive
